Test results from PubChem BioAssay AID1259422 (The Scripps Research Institute Molecular Screening Center, 2018).
About 9,300 (1.5%) of roughly 640,000 compounds were called active. No stated cut-off is given here; in the data, active means inhibition above about 32%; inactive means the rest. What follows is part of a selection rich in actives, with near analogues and random picks from the rest.

Assay: TEAD-YAP interaction inhibition, primary screen, TEAD-YAP interaction inhibitor project, luminescence, HEK-TIYL cells (AID 1259422);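 further: 0% = median of test compound wells and 100% = reference inhibitor wells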
Conditions: TEAD-Gal4/YAP UAS-luciferase luminescence, at 9.12 µM, active compounds read high

Structure (SMILES)	inhibition
CCCCC(=O)NC(c1ccco1)c1ccc2cccnc2c1O (stereo not given)	26.7% (inactive)
COc1ccc(CC(=O)c2ccc(OC)cc2)cc1	-37.9% (inactive)
COc1ccc(/C=C2\C(=O)N(c3ccc(Cl)c(C(=O)O)c3)N=C2C)cc1Br	0.17% (inactive)
CCOc1cc(C(=O)OCc2cc(C(C)=O)ccc2OC)cc(OCC)c1OCC	-5.65% (inactive)
NC(=O)c1sc2nc(C34CC5CC(CC(C5)C3)C4)ccc2c1N	-1.93% (inactive)
COc1cccc(/C=N/NC(=O)c2cc(O)cc(O)c2)c1O	20.7% (inactive)
c1cc(Nc2nc(Nc3ccc(N4CCOCC4)cc3)c3ncn(-c4ccsc4)c3n2)ccn1	-4.11% (inactive)
C[C@@H]1CN(C(=O)C2CC23CCN(Cc2coc4ccccc4c2=O)CC3)C[C@H](C)O1 (stereo not given in full)	-6.72% (inactive)
CC(=O)N1CCc2c(sc(NC(=O)CCS(=O)(=O)c3ccccc3)c2C#N)C1	3.65% (inactive)
COc1ccccc1N1CCN(C(=O)CSCc2ccccc2C)CC1	-42.5% (inactive)
CC(C)n1cnc2c(NCCc3ccc(O)cc3)nc(Nc3cccc(N(C)C)c3)nc21	-1.31% (inactive)
CCc1ccc(OCC(=O)NCc2ccncc2)c(Br)c1	-4.34% (inactive)
Cc1c(C(=O)NCC2CCCO2)sc2ncn(Cc3ccccc3F)c(=O)c12 (stereo not given)	2.38% (inactive)
CCC(=O)N(CCO)Cc1cc2cc(CC)ccc2[nH]c1=O	10.6% (inactive)
O=C(Oc1cccc(NC(=O)c2ccccc2Cl)c1)c1ccc(Br)c(S(=O)(=O)N2CCCCC2)c1	41.8% (active)
O=C(Cn1cnc2ccc(Br)cc2c1=O)OC1CCCCC1	-11.3% (inactive)
O=C(c1cc2ccccc2oc1=O)N(Cc1ccccc1)c1cccc([N+](=O)[O-])c1	0.25% (inactive)
Cc1c(/C=N\NC(=O)c2cc3ccccc3o2)c2ccccc2n1C	49.3% (active)
O=S1(=O)Nc2cccc3cccc1c23	9.46% (inactive)
CCOc1ccccc1C1CC(=O)NC2=C1C(=O)CC(c1ccccc1Cl)C2 (stereo not given)	36.2% (active)
Cc1ccc2nc(-c3ccc(NC(=O)CSc4n[nH]c(N)n4)cc3)sc2c1	48.5% (active)
CC(=O)Nc1ccc(Nc2cc(Nc3ccccn3)nc(N)n2)cc1	-12.6% (inactive)
CSc1cccc(Nc2nc3ccccc3n3cnnc23)c1	-29.4% (inactive)
COc1ccc(NC(=O)CN2CCN(C)CC2)c(OC)c1	-0.51% (inactive)

Structure (SMILES)	inhibition
O=C(/C=C\c1ccccc1)Nc1cc2ccccc2cc1NC(=O)/C=C/c1ccccc1	-0.29% (inactive)
CCCCCCCCCc1ccc(OCCOCCOCCOCCOCCOCCOCCOCCOCCO)cc1	34.7% (active)
O=C(CNC1CCCC1)NCc1ccc2c(c1)OCO2	-2.55% (inactive)
COc1cccc(OC)c1C(=O)N1CCN(c2cccc(C)c2C)CC1	4.01% (inactive)
C=CCn1c(SCCC(=O)NCCc2ccccc2)nc2scc(-c3ccco3)c2c1=O	-10.1% (inactive)
CC(=O)c1ccc(NC(=O)/C=C/c2cccc([N+](=O)[O-])c2)cc1	-22.5% (inactive)
CCOC(=O)c1c(-c2ccc(Br)cc2)csc1NC(=O)COC	-10.8% (inactive)
CCS(=O)(=O)N1CCN(C(=O)c2ccccc2Cl)CC1	-4.13% (inactive)
COc1ccc(-n2c(C)cc(C(=O)COC(=O)COc3ccccc3C=O)c2C)cc1	5.99% (inactive)
c1nc(Nc2ccc(N3CCOCC3)cc2)cc(N2CCOCC2)n1	2.49% (inactive)
COc1cccc(-n2c(SCC(=O)Nc3cccc(O)c3)nnc2-c2ccncc2)c1	1.48% (inactive)
COc1cc(C=O)ccc1OS(=O)(=O)c1ccc(Cl)cc1	-7.3% (inactive)
CCN1/C(=C/c2ccc3ccc(C)cc3[n+]2CC)Sc2ccccc21	87.4% (active)
COc1ccc(C(=O)COC(=O)COc2ccccc2C#N)c(OC)c1	7.04% (inactive)
CCc1ccc2oc(-c3ccc(N)cc3)nc2c1	79.6% (active)
CC(Nc1nc2c(c(=O)[nH]c(=O)n2C)n1Cc1ccccc1)c1ccccc1 (stereo not given)	0.86% (inactive)
CCc1ccc(N/C(N)=N/c2nc(C)cc(C)n2)cc1	23.8% (inactive)
CCN(CC)C(=O)c1sc(NC(=O)c2cccc(OC)c2)c(C(=O)OC(C)C)c1C	7.6% (inactive)
CC(=O)Oc1ccc2occ(C(=O)c3cc4ccccc4o3)c2c1	53.6% (active)
Cc1cc(C(=O)COC(=O)CCC(=O)c2cccs2)c(C)n1Cc1ccco1	-6.67% (inactive)
Fc1ccccc1-c1nc(NCC2CCCO2)c2ccccc2n1 (stereo not given)	25.9% (inactive)
c1cnc(Nc2nc(Nc3ccc(N4CCOCC4)cc3)c3ncn(-c4ccsc4)c3n2)nc1	51.1% (active)
CCOC(=O)C1=CN(Cc2ccc(F)cc2)C=C(C(=O)OCC)C1c1ccc(Cl)cc1	1.74% (inactive)
O=S(=O)(c1ccc2ccccc2c1)N1CCSC1c1ccc2c3c(cccc13)CC2 (stereo not given)	-6.22% (inactive)

Structure (SMILES)	inhibition
Cc1ccc2cccc(NC(=O)c3cc4ccccc4o3)c2n1	12.1% (inactive)
COc1ccc(-c2nc(Nc3ccc(C)c(F)c3)c3ccccc3n2)cc1OC	-0.35% (inactive)
O=C(C1CC=CCC1)N1CCn2cnnc2C1 (stereo not given)	1.34% (inactive)
Cc1ccc(N2CCN(c3ncnc4c3cnn4-c3ccccc3)CC2C)cc1 (stereo not given)	9.96% (inactive)
CCOC(=O)c1c(NC(=O)c2ccccc2)sc(C(=O)Nc2ccccc2OC)c1C	0.4% (inactive)
FC(F)(F)c1cccc(CNc2nc(N3CCN(c4ccccn4)CC3)nc3c2ncn3-c2ccsc2)c1	-7.69% (inactive)
CCC(=O)N(Cc1ccco1)Cc1cc2cc3c(cc2[nH]c1=O)OCCO3	-9.49% (inactive)
COCCNC(=O)c1ccc2c(c1)ncn2-c1ccc(C)c(Cl)c1	-17.5% (inactive)
O=C(Cc1cccc(Cl)c1)NCC1CCC2(CCN(C(=O)C3CC3)CC2)O1 (stereo not given)	-0.11% (inactive)
COc1ccc(Cn2c(SCC(=O)NCCc3ccc(OC)c(OC)c3)nc3ccsc3c2=O)cc1	11.1% (inactive)
O=C(Nc1ccc(N2CCOCC2)c(Cl)c1)c1ccc(-c2ccccc2[N+](=O)[O-])o1	11.7% (inactive)
OCCC1CCCCN1c1ccnc2c(-c3ccc(F)c(Cl)c3)cnn12 (stereo not given)	41.4% (active)
CCOC(=O)c1cc(S(=O)(=O)NCc2ccc(Cl)cc2)cn1C	2.16% (inactive)
Cc1ccc(NC(=O)CN2CCN(c3ccc(Cl)cc3)CC2)cc1Br	-5.18% (inactive)
COc1ccc(-n2nnnc2SCc2nc(N)nc(N3CCOCC3)n2)cc1	-11.4% (inactive)
COC(CNc1cc(-c2ccc(F)cc2)nc(-c2ccccn2)n1)OC	42.7% (active)
Cc1ccc2cc(CN(CCCO)S(=O)(=O)c3ccccc3[N+](=O)[O-])c(=O)[nH]c2c1	-39.4% (inactive)
COc1cc(Nc2cc(C)nc(Nc3nc4ccccc4n3C)n2)cc(OC)c1OC	1.6% (inactive)
CN(C)c1ccc(NC(=O)CSc2nc3cc4c(cc3cc2C#N)OCCO4)cc1	66.1% (active)
COc1ccc(C(c2sc3ncnn3c2O)N2CC(C)OC(C)C2)cc1 (stereo not given)	10.7% (inactive)
CCN(CC)c1ccc2cc(-c3nc4ccccc4[nH]3)c(=N)oc2c1	76.8% (active)
O=C(NC(Cc1c[nH]c2ccccc12)c1nnc2n1CCC2)c1ccccc1Cl (stereo not given)	4.18% (inactive)
Cn1nnc2c(N3CCN(CC(=O)Nc4ccccc4F)CC3)ncnc21	3.56% (inactive)
CN(C(=O)c1cc(-c2ccc(O)cc2)on1)c1ccccc1	60% (active)

Structure (SMILES)	inhibition
c1cc(-c2ccc(OC3CCNCC3)cc2)cs1	-27.5% (inactive)
CNC(=O)C(=O)Nc1cc(OC)ccc1OC	10.2% (inactive)
CCOc1ccc(C(=O)NC(=S)Nc2ccc(N3CCCCC3)cc2)cc1	-3.84% (inactive)
COC(=O)CCC(=O)N1CCC(Oc2ccc(C(=O)NCCc3ccccc3)cc2)CC1	5.68% (inactive)
CCOc1cc(C2C=C(c3cccc([N+](=O)[O-])c3)Nc3ncnn32)ccc1OC(F)F (stereo not given)	-5.43% (inactive)
CCOC(=O)c1[nH]ncc1CN1CCCC(N(C)CCc2ccccc2)C1 (stereo not given)	-7.42% (inactive)
Cc1cccc(NC(=O)c2sc3nc4c(cc3c2N)CCC4)c1C	36.1% (active)
CCOc1ccc(C2C(C#N)=C(N)N(c3ccc(F)cc3)C3=C2C(=O)CCC3)cc1 (stereo not given)	-0.96% (inactive)
Cc1ccccc1CN1CCN2C(=O)[C@H](Cc3ccc(O)cc3)NC(=O)[C@H]2C1	0.18% (inactive)
Cc1ccc(S(=O)(=O)Oc2ccc(Br)cc2C=O)cc1	31.9% (active)
OCC1CCCN1c1nc(NC2CC2)c2ncn(-c3ccccc3)c2n1 (stereo not given)	-46.6% (inactive)
COc1cc(C(=O)Nc2cccc(-c3cn4ccc(C)cc4n3)c2)cc(OC)c1OC	-17.7% (inactive)
COC(=O)C1=C(C)NC2=C(C(=O)CC(c3ccccc3)C2)C1c1ccc(C)cc1 (stereo not given)	2.81% (inactive)
CC(=O)C(C(C)=O)c1cc(Nc2ccc(C)cc2)c2c3c(onc13)-c1ccccc1C2=O	3.02% (inactive)
c1ccc(-c2cc(NCCCn3ccnc3)nc(-c3ccccn3)n2)nc1	54.3% (active)
O=C(Nc1nc(-c2ccc3ccccc3c2)cs1)c1cc(-c2ccc(Br)cc2)nc2ccccc12	-0.33% (inactive)
COc1ccccc1Cn1c(SCC(=O)Nc2ccc(N(C)C)cc2)nc2ccccc2c1=O	-7.65% (inactive)
COc1cc2cc(C)c3nnc(SCC(=O)NC(C)(C)C)n3c2cc1OC	-7.33% (inactive)
O=c1c(Cl)c(Cl)cnn1-c1nc2ccccc2[nH]1	56.5% (active)
CN(Cc1ccccc1)CC(O)COc1ccc(CNCCN2CCCCC2)cc1 (stereo not given)	3.88% (inactive)
Cc1cc(Cl)cc(Cl)c1OCCOCCN(C)CCO	3.38% (inactive)
CCOC(=O)C1=C(C)N=c2s/c(=C\c3ccc(-c4ccc([N+](=O)[O-])cc4OC)o3)c(=O)n2C1c1ccccc1 (stereo not given)	-12.5% (inactive)
COc1ccc(C(=O)Nc2nc(C)c(C)s2)c(OC)c1	94.8% (active)
